D3 ag – qHTS of D3 Dopamine Receptor Agonist: qHTS. 0.58% of 410,000 active. max activation, %. D3R DiscoveRx beta-arrestin cells, luminescence, 90 min. D(3) dopamine receptor (Homo sapiens), P35462; in the data active = max activation above about 30%; note: 0% is about no effect
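Cells at 1500/well, incubated overnight, then treated with pinned compounds (dopamine as control) for 90 min at 37 degrees C. DiscoveRx reagent added for 30 - 60 minutes at room temperature; luminescence read.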
LDHA block – qHTS assay for inhibitors of human lactate dehydrogenase; AID 1347041, 2019; 0.15% of 480,000 active; purified LDHA, NADH/diaphorase-resazurin fluorescence; hits give low values; activity change, % (values are at about 110 or 230 µM); in the data active = activity change below about -30%; inconclusive = mostly about -25% to -30%;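 note: plate controls were DMSO wells for no effect and wells without enzyme for full effect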
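Enzyme activity of human lactate dehydrogenase 5 (2 nM; 0.06 mM NADH, 0.2 mM pyruvate, 5 min, RT) is measured via a resazurin/diaphorase fluorescence readout of residual NADH.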
PI5P4Ka inh – qHTS for Inhibitors of phosphatidylinositol 5-phosphate 4-kinase (PI5P4K). max response, %. AID 652105, 2013. 1.2% of 330,000 active. Phosphatidylinositol 5-phosphate 4-kinase type-2 alpha (Homo sapiens), P48426. PI5P4Kalpha enzyme, ADP-Glo luminescence, 60 min; hits give low values; active = max response of -50% or lower; inconclusive = between -30% and -50%; inactive = -30% or higher; note: value at the top dose of about 77 µM; % is set by controls: 0 for no effect and ±100 for the full control effect
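Luminescence from ADP-Glo served as readout of PI5P4Kalpha activity in a qHTS format. Reaction: enzyme, substrate, compound, ATP at 5 microM final, 60 min at RT.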
PI4K2A inh – qHTS for small molecular inhibitors of PI4K2A; purified PI4K2A, ADP-Glo luminescence, 1 h; hits give low values; activity change, negative = inhibition, % at 76.9 µM; 0.13% of 420,000 active; AID 1346378, 2018; in the data active = activity change below about -50%; inconclusive = mostly about -30% to -49%;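 note: -100% = wells without enzyme as full effect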
Target sequence (Q9BTU6 whole entry, looked up): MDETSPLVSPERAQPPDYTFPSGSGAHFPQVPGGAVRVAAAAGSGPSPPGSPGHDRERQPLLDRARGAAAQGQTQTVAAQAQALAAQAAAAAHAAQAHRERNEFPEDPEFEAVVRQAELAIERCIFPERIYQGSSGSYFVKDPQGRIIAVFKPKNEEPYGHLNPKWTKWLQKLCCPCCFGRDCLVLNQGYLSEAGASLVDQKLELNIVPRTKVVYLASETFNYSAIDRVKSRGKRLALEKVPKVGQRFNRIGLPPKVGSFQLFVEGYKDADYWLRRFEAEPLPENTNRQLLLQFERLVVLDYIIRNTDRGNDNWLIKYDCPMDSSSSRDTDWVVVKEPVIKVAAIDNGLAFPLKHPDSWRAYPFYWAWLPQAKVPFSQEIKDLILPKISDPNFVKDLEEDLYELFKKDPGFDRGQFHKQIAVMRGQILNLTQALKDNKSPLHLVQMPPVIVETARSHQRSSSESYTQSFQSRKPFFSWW
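Compounds are screened against recombinant PI4K2A using PI as substrate and ATP, the latter dispensed at 300 microM. Reactions run one hour at ambient temperature before ADP-Glo detection; full inhibition defined by wells lacking enzyme.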
D3 antag – qHTS of D3 Dopamine Receptor Antagonist: qHTS. D(3) dopamine receptor (Homo sapiens), P35462. D3R cells, DiscoveRx beta-arrestin luminescence, antagonist mode; hits give low values. max response, negative = inhibition, %. 2.5% of 360,000 active. AID 652054, 2013; in the data active = max response below about -50%; inconclusive = no clear call, values can overlap the other calls; note: % is set by controls: 0 for no effect and ±100 for the full control effect
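Cells plated overnight at 1500 cells/well, then exposed to library compounds with dopamine controls for 90 minutes at 37 degrees C. DiscoveRx reagent added for 30–60 minutes at room temperature; luminescence read, quantitative HTS format.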
An asterisk follows results filed as active; ? = inconclusive; · = no result shown; ! = a repeat was not active. Most compounds without a hit are left out; they make up all but 3.3% or so of the library.

SMILES	D3 ag	LDHA block	PI5P4Ka inh	PI4K2A inh	D3 antag
CNc1cc([N+](=O)[O-])ccc1N/C=C/C(=O)c1cccs1	-21.6	-0.8	-4.9	-10.1	-7.2
COc1ccc(/C=N/N2C(=O)c3ccccc3C2=O)cc1	-3.5	-3.0	11.7	-2.4	16.3
O=C(NC1CC1)c1cccc2c1C(=O)c1ccc(N3CCC(Cc4ccccc4)CC3)cc1S2(=O)=O	26.9	-9.0	0.0	2.8	77.9
Cc1cc(C(O)(C(F)(F)F)C(F)(F)F)cc(C)c1OC(=O)c1ccccc1F	·	-0.5	·	·	·
O=c1oc(Nc2ccc(F)cc2)nc2ccccc12	-12.5	-3.5	3.0	-57.4*	-8.6
COc1ccc(NC(=O)CSc2nnc(Cc3cccs3)n2-c2ccc(C)cc2)cc1	80.8*	-7.3	·	2.3	53.8
Nc1ccccc1Nc1ccc([N+](=O)[O-])cc1[N+](=O)[O-]	3.6	1.9	4.9	-1.6	4.4
CC(C)(C)OC(=O)NCCc1nnc(SCc2ccccc2Cl)o1	-2.2	4.6	·	0.1	-12.1
Cc1ccc(Nc2cc(C)nc(-n3nc(C)cc3C)n2)cc1	-9.7	-13.8	·	-0.4	·
CCc1ccccc1N(C)S(=O)(=O)c1ccc2[nH]cc(C(=O)O)c(=O)c2c1	4.3	-41.5*	-20.0	-2.3	6.0
Cc1cc(C(C)(C)C)ccc1OCCn1ccnc1	2.2	-14.5	2.6	7.3	-63.6*
COc1cccc(-c2sc3ccc(OC)cc3c2-c2ccc(OCCN(C)C)cc2)c1	-17.3	1.3	35.4	-2.3	-78.6*
O=C1NC[C@@H](CCCCN2C[C@H](Cc3ccc(O)cc3)N(CCC3CCCCC3)C(=O)C2=O)N(CC2CCCCC2)C1=O	-16.4	3.3	-20.0	-3.5	-62.9*
Brc1ccc(-c2noc(-c3ccco3)n2)o1	·	4.7	·	·	·
CCS(=O)(=O)N1CCC(C(=O)NCCCN2CCN(c3ccccc3F)CC2)CC1	39.6*	-7.4	·	-2.4	-52.2*
O=C(O)Cn1c(O)c(C=Nc2ccccc2)sc1=S	0.2	1.5	-5.2	5.8	-62.7*!
CCC(=O)N1CCc2cc(S(=O)(=O)NC(C(=O)NCc3ccccc3)C(C)C)ccc21 (stereo not given)	-3.6	-16.9	6.9	23.6	-76.8*
Cn1c(=O)c2c(nc(Cl)n2CCOc2ccccc2Cl)n(C)c1=O	·	3.6	·	·	·
Cc1cccc(Cn2cnc3c(nnn3Cc3ccc(F)cc3)c2=O)c1	1.3	-4.6	·	-5.8	22.4
COc1cc(C#CC#CCN2CCCCC2)ccc1O	-21.5	-1.6	·	-0.2	-116.3*
CCN(CC)S(=O)(=O)c1cc([N+](=O)[O-])ccc1NNC(=O)Nc1ccc(F)cc1	-0.5	0.0	5.3	-1.8	-72.4*
NC(c1csc(Nc2ccc(C(F)(F)F)cn2)n1)C1CCCCC1 (stereo not given)	-13.0	1.3	21.1	-1.6	-52.6*
COc1cccc(-n2c(C)c(C)c3c2ncn2nc(-c4cccs4)nc32)c1	·	-36.0*	·	·	·
CCCN(CCC)CC1=C(C(=O)OCC)C(c2ccc(C)cc2)NC(=O)N1 (stereo not given)	·	-0.3	·	·	·
Cc1ccc2oc(C(=O)NCC(c3ccc(C)o3)N3CCCC3)cc(=O)c2c1 (stereo not given)	·	-6.2	·	·	·
SMILES	D3 ag	LDHA block	PI5P4Ka inh	PI4K2A inh	D3 antag
C=CCN1C(=O)/C(=C\C=C2\N(C)c3ccccc3C2(C)C)SC1=S	-6.6	-9.8	-3.0	-4.6	-20.0
O=C(COC(=O)c1cccnc1Cl)c1ccccc1	1.2	0.9	·	-70.7*	15.5
Cc1ccc2c(C)ccc(O)c2n1	-7.5	10.5	-0.2	0.0	-78.6*
CC(C)=CCN1CCN(CCC2=C(C)CCCC2(C)C)CC1CCO (stereo not given)	-14.4	-8.3	0.3	-3.7	-90.2*
O=C(OCc1ccccc1)c1nc2ccccc2nc1N1CCN(c2ccccc2)CC1	·	-1.0	·	·	·
O=C(NCC(=O)N1CCN(Cc2c(F)cccc2Cl)CC1)NCc1ccccc1	·	-9.4	·	·	·
CC(=O)c1cc2cccc(OC3(C)CCN(Cc4ccc(-c5ccccn5)cc4)C3)c2o1 (stereo not given)	-10.1	2.4	-8.3	-1.0	-53.2*
Cc1[nH]c(C)c(S(=O)(=O)Nc2ccccc2Cl)c1C(=O)N1CCCC1	2.4	-7.9	5.8	0.3	-5.8
COc1cc(C2c3cc4c(cc3OC(NCCc3ccccc3)C2C)OCO4)cc(OC)c1OC (stereo not given)	-1.0	-2.9	1.6	-1.2	-7.1
COCC(=O)N1C[C@H]2CON(C)[C@H]2C[C@H]1c1cccc(-c2ccccc2OC)c1	5.9	-30.6*	0.9	-1.6	10.4
CCCNC(=O)N(CC)Cc1nc(-c2ccc(C)cc2)no1	·	0.0	·	·	·
O=C(Nc1cccc2ccccc12)c1csc([C@@H]2O[C@H](CO)[C@@H](O)[C@H]2O)n1	-2.2	-2.5	-7.6	-1.6	3.3
C[C@@H]1CN([C@H](C)CO)C(=O)CCCn2cc(nn2)CO[C@H]1CN(C)S(=O)(=O)c1ccc2ccccc2c1	1.7	-34.2*	-2.5	-0.2	4.0
O=C(CSc1ncn[nH]1)N1CCCCC1	8.0	-2.1	1.8	0.7	6.2
Cc1cc(Cl)cc(Br)c1OCCNCC(C)O (stereo not given)	-13.5	-1.1	19.4	1.7	-70.8*
N#CC1=C(N)n2ncnc2NC1c1ccc(Br)cc1 (stereo not given)	·	4.5	·	·	·
Cc1ccc(OCCNc2ccc(C(F)(F)F)cc2[N+](=O)[O-])cc1	4.5	-0.4	22.3	-4.5	1.8
Cc1ccc(C(=O)NCC(=O)NCCSc2ccc(Br)cc2)cc1	-13.4	-7.6	2.8	1.7	-56.7*
CCNS(=O)(=O)c1ccc2c(c1)NC(=O)CO2	·	-5.9	·	·	·
COc1ccc(Nc2nc3ccccc3nc2NS(=O)(=O)c2ccc(C)c(C)c2)cc1	·	2.0	·	·	·
Cc1ccc(C(=O)CN(CCC(=O)O)C(=O)c2ccncc2)cc1	31.4*	-0.4	3.8	-0.3	27.9
CCCCNCCOCCOc1ccc(F)cc1	-21.3	-14.7	-4.8	-17.8	-53.8*
Cc1sc2ncn(CC(=O)NCc3ccc(CN4CCC(C)CC4)cc3)c(=O)c2c1C	·	-8.8	·	·	·
COc1cccc2c1C(=O)c1c(O)c3c(c(O)c1C2=O)C[C@@](O)(C(=O)CO)C[C@@H]3O[C@H]1C[C@H](N)[C@@H](O)[C@H](C)O1	-63.8	3.1	-19.2	-15.1	0.0
CC(C)CNC(=O)CN1CCN(Cc2cccc3cccnc23)CC1	·	1.9	·	·	·
COc1cccc(N2CC(C(=O)Nc3nnc(SCC(=O)NCc4ccco4)s3)CC2=O)c1 (stereo not given)	-14.2	0.2	-61.5*	-20.4	-7.9

From PubChem BioAssay
